Our source for the sensor-assay potency score (higher = more potent) values is the OligoGym collection.
Further: reference of the scale not given here.

The target in one test is ACAD10. Briefly: pooled miR-30 sensor sort-seq; sequence = guide strand. The settings on record: shRNA.
The sequence TACAGCTCTCTGACAGGTGGAG yielded a sensor-assay potency score (higher = more potent) of -0.377.

Sequence TTCACAGAGATCAAGAACGTTA registered a sensor-assay potency score (higher = more potent) of 0.0116.

Regarding TTGAGGTCTTCGATCAGTGGGG, the sensor-assay potency score (higher = more potent) is -0.0648. TTTCTCCTTGAGGTCTTCGATC showed a sensor-assay potency score (higher = more potent) of -1.58. The sequence TTTCAGAGCAAAGTCTCCCAAA displayed a sensor-assay potency score (higher = more potent) of -1.07.

A further test deals with ACAP2. The test is described as above. The settings on record: shRNA.
TAACTTAGAATCATCACTGGAG had a sensor-assay potency score (higher = more potent) of 0.563. TATATTCTAACTTAGAATCATC: the sensor-assay potency score (higher = more potent) is -0.946. Still for that read-out and setting: next, TGATTGAAGAACATTAATCTGA: 0.0917.

TTTAGCTGTATACATTAGGGGG: the sensor-assay potency score (higher = more potent) was -0.7. On the same count and under the same terms, the value for TAAATCTAGACTGAACTTCTGT was 0.683; that for TACTTCTGACTGAACTTTGGGC was 0.208; that for TTTGGTTGACATTAGCACCATT was -0.325.

TTTAGGATTTCTGATCTCCTTT registered a sensor-assay potency score (higher = more potent) of -0.154.

Sequence TATCCTTCCATAACTATGCCAT returned a sensor-assay potency score (higher = more potent) of -0.0646.

Sequence TTTAACAAAGTTCTGAAGCTGT registered a sensor-assay potency score (higher = more potent) of 0.177.

Sequence TAATCTGAAGCACATAATCGAG gave a sensor-assay potency score (higher = more potent) of -1.42. Consider TTATTCTGTATTGAAAACCAGC, for which the sensor-assay potency score (higher = more potent) is -0.889.

The target of the next test is ACBD3. Described as above. The settings on record: shRNA.
In turn, TTGAAGTCTTTGATCTGAGGTC displayed a sensor-assay potency score (higher = more potent) of -0.0448.

TATTACTTGGTACAGTTGCATT returned a sensor-assay potency score (higher = more potent) of -1.49. In turn, TTAAATGTCATCTTCTGCCCAA came in with a sensor-assay potency score (higher = more potent) of 0.233. Sequence TTTCTCTTCACAACCGATGTTT yielded a sensor-assay potency score (higher = more potent) of -0.314. Sequence TTTTTCTTTGAAGAAGCGCAGT displayed a sensor-assay potency score (higher = more potent) of -0.812. The same measure, in the same setting: next, TAACTGACATCATATTACTTGG: -0.575. TCTTCTTCTATCCGTCTCCTTT gave a sensor-assay potency score (higher = more potent) of -0.731.

TTAACTGACATCATATTACTTG had a sensor-assay potency score (higher = more potent) of 0.151. TAGTAGACTGATTTTGACCGCC displayed a sensor-assay potency score (higher = more potent) of 0.374. For the sequence TTCTTTTGGTCCATTCTCCAGG, the sensor-assay potency score (higher = more potent) is -0.756. The same measure, in the same setting: the value for TAAAGCTGCCATTATCTGCTGC was -0.101.

In turn, TTGCTGTGCAAGCTGGACTTGA came in with a sensor-assay potency score (higher = more potent) of -0.769.

Another test deals with ACCN2. The test is described as above. The settings on record: shRNA.
With TAGTACTGCACACGCTCCGTGC, the sensor-assay potency score (higher = more potent) was -0.962. Turning to TTCAATGGTCTCATAGTTGAGG, the sensor-assay potency score (higher = more potent) was -0.393.

As for TTGAACGTGTAGCACTTTCCAT, the sensor-assay potency score (higher = more potent) is -0.501. Same read-out and setting: next, TCGTTGAGGTTGCACAGCGTGA: -1.57; TTCATCCTGACTATGGATCTGC: 0.145. Sequence TTTGTCCTGCAGTATCTCCAGC displayed a sensor-assay potency score (higher = more potent) of -1.1. The sequence TGGATCTGCACTTTGATGCCTG showed a sensor-assay potency score (higher = more potent) of -0.178. Regarding TTGCACAGCGTGACAGCAGGGA, the sensor-assay potency score (higher = more potent) turned out to be 0.305. On the same count and under the same terms, the value for TGTAGCACTTTCCATAGCGTGT was -0.609; that for TTGAAGTCTTCAGCGCTGCAGA was -0.498. Sequence TATAGCAATATAGAGTCTGTAT had a sensor-assay potency score (higher = more potent) of -0.0507.
